High-throughput results deposited in PubChem by National Center for Advancing Translational Sciences (NCATS).
HCV inhibitor: qHTS Assay for Inhibitors of Hepatitis C Virus (HCV). Huh7.5.1 HCVcc-Cre infection, luciferase reporter, 44 h. Potency, µM (top dose mostly 41.8 µM), for inactives: at the highest dose activity change, negative = inhibition, usual class: inhibitors. 340,000 tested, 3.4% active. AID 651820, 2012; active means well fitted inhibition curve with a large enough effect; inconclusive means small, poorly fitted or top-dose-only effect, or another doubt; inactive means no such curve, though single readings can be large or run the other way; further: potency means the concentration at half of the fitted maximal effect
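Infectious HCVcc-Cre (~0.5 moi) was added to cells just after compound, with cells seeded 4 h earlier at 1,000 per well. Luciferase activity after 44 h culture reported infection; substrate was incubated 15 min at room temperature before reading.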
HCMV inh: qHTS Assay for inhibitors of the human cytomegalovirus (HCMV). HFF cells, HCMV-luciferase reporter, 72 h; stronger effect = lower value. activity change, negative = inhibition, % at 57.5 µM. 410,000 tested, 4.5% active. AID 1259415, 2018; in the data active means activity change below about -60%; inconclusive means no clear call, values can overlap the other calls; inactive means above about -39%
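HFF cells seeded 16 h at 37C, treated with compounds, infected with luciferase-reporter HCMV at MOI 1 PFU/cell; luciferase read at 72 h post infection, normalized to buffer-only and Salinomycin controls.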
Vaccinia Venus: qHTS for Stage-Specific Inhibitors of Vaccinia Orthopoxvirus: Venus Reporter Primary qHTS; Vaccinia virus Venus reporter expression, fluorescence; 330,000 tested, 0.46% active; Potency, µM (titrated, usually from 36.5 µM), without a hit: at the highest dose activity change, negative = inhibition, actives largely listed as inhibitors; calls by dose curve; tested in A549 cells; further: potency means the concentration at half of the fitted maximal effect; nearly all actives have a fitted effect of over 30% in size
FMDV antiviral: High Throughput Screening for Foot and Mouth Disease Virus Antivirals; FMDV antiviral cell-based qHTS; Potency, µM (series often up to 57.9 µM), for inactives: at the highest dose activity change, negative = inhibition, hits mostly inhibitors; 410,000 tested, 1.2% active; calls by dose curve; tested in HEK293T cells; further: read-out not given here; potency means the concentration at half of the fitted maximal effect; nearly all actives have a fitted effect of over 45% in size
VACV mCherry inh: qHTS for Stage-Specific Inhibitors of Vaccinia Orthopoxvirus: mCherry Reporter Primary qHTS; Potency, µM (top dose mostly 36.5 µM), without a hit: at the highest dose activity change, negative = inhibition, hits mostly inhibitors; 310,000 tested, 0.63% active; Vaccinia virus mCherry reporter infection, fluorescence; calls by dose curve; tested in A549 cells; further: potency means the concentration at half of the fitted maximal effect; nearly all actives have a fitted effect of over 35% in size
Numbers without * were called inactive; i = inactive; ? = inconclusive; nt = no result shown; [ ] = remark or other dose. An excerpt weighted towards active compounds, which were near 7.3% of everything screened. On the % scale 0 is the no-effect control and ±100 the full control effect.

SMILES | HCV inhibitor | HCMV inh | Vaccinia Venus | FMDV antiviral | VACV mCherry inh
CC1(C)CC(=O)c2cc(C(=O)Nc3ccc(Cl)cc3)c(=O)[nH]c2C1 | nt | 57 | 23% | 77% | 6%
CCN(c1ccccc1)S(=O)(=O)c1ccc(C(=O)Nc2nnc(-c3ccco3)o2)cc1 | ? | -77* | nt | ? | nt
COc1cc(/C(C)=N/NC(=S)NC(C)C)cc(OC)c1OC | -7% | -102* | -25% | -27% | -25%
COc1ccc(CNC(=O)C2CCN(C(=O)c3ccc(-n4ccc5ccccc54)s3)CC2)cc1 | nt | 4 | -25% | ? | -15%
CCN(CC)c1ccc(C(=O)NNC(=O)c2ccc3c(=O)n4c(nc3c2)CCC4)cc1 | 0% | -10 | nt | 0% | nt
Cn1c(-c2cccc(F)c2)nc2c1c(=O)[nH]c(=O)n2Cc1ccccc1 | 0% | 31 | -12% | 1% | ?
COc1ccc(OC)c(CN2CCN(C(=O)c3cccc(S(=O)(=O)Nc4ccc(C)cc4)c3)CC2)c1 | 10µM* | -6 | ? | -25% | -21%
O=C(CNC(=O)c1ccccc1)OCc1cc(=O)n2ccsc2n1 | nt | -4 | 12% | 4% | 4%
COc1cc(CN(C(=O)c2ccccc2[N+](=O)[O-])c2ccccn2)cc(OC)c1OC | nt | -4 | 4% | -11% | -12%
Cc1cnc(CNc2ccnc(-c3ccoc3)n2)cn1 | nt | nt | nt | 5% | nt
O=C(Nc1nnc(-c2ccc3c(c2)CCCC3)o1)c1ccccc1 | ? | -4 | ? | 14% | 10µM*
CC(C)(C)OC(=O)N[C@H](Cc1ccccc1)C(=O)N1CCC[C@@H]1C(=O)O | 13% | -80* | nt | -2% | nt
COc1ccc(COC(=O)c2cc([N+](=O)[O-])ccc2N2CCOCC2)cc1F | 32µM* | -73* | ? | ? | ?
Cc1c(/C=N/NC(=O)c2ccccc2O)c2ccccn2c1C(=O)c1ccc(F)cc1 | ? | -19 | ? | 25µM* | ?
O=C(NC1CCCC1)c1ccc2c(c1)N(Cc1ccccc1)CCS2 | ? | -8 | nt | 5% | nt
CN(C)c1ncnc2c1ncn2[C@H]1CN(Cc2ccc(-c3ccccc3)cc2)C[C@@H](CO)O1 | nt | -14 | -19% | 0% | i
O=C(CNC(=O)c1cccs1)N/N=C/c1c(F)cccc1Cl | 5% | -60* | -14% | -4% | i
O=C(O)c1ccc2c(c1)C(=O)N(c1cccc(C(=O)/C=C/c3ccccc3)c1)C2=O | 8% | 134 | 2% | 25µM* | -9%
Cc1ccc(NC(=O)c2cc(S(=O)(=O)NCCC3=CCCCC3)ccc2F)cc1 | ? | -84* | ? | -21% | -27%
O=C(Nc1ccc(F)cc1)Nc1cccc(Br)c1 | -27% | -88* | nt | 26% | nt
COc1ccc(-c2nnc(SCC(=O)NCCc3ccc(OC)c(OC)c3)nc2-c2ccc(OC)cc2)cc1 | nt | 13 | -5% | -16% | i
CC1(C(=O)NS(=O)(=O)c2cccc(F)c2)CCN1C(=O)Cc1cccs1 (centres undefined) | nt | -21 | -8% | -2% | i
COc1ccc(CN2C(=O)c3cccc4cccc(c34)C2c2nc3ccccc3[nH]2)cc1 (centres undefined) | nt | 89 | -6% | 33% | -14%
COc1ccc(/C=C2\Sc3ccc(C(=O)N4CCN(Cc5ccccc5)CC4)cc3N(C)C2=O)cc1OC | 3.5µM* | -83* | nt | 13µM* | nt
CC1CCc2sc(C(=O)N(C)CC(=O)Nc3ccc(N4CCOCC4)cc3)cc2C1 (centres undefined) | 0% | -68* | -10% | -9% | -17%
SMILES | HCV inhibitor | HCMV inh | Vaccinia Venus | FMDV antiviral | VACV mCherry inh
CCN(CC)c1ccccc1/C=C/[n+]1ccc(CCCCI)c2ccccc21 | nt | nt | i | nt | i
Oc1ccc(CN2CCCc3ccccc32)c2cccnc12 | 10µM* | nt | ? | -3% | ?
CCOC(=O)c1c(-c2ccccc2)oc2ccc(OCC(O)CNCCN(C)C)cc12 (centres undefined) | ? | -8 | ? | ? | 11µM*
COc1ccc(NS(=O)(=O)c2ccc(I)cc2)cc1N1CCN(C)CC1 | nt | nt | nt | -24% | nt
C=CCN1C(=O)c2ccccc2NC1c1ccc(Br)s1 (centres undefined) | 8% | ? | -3% | -9% | ?
Oc1ccccc1C1CCCCC1c1ccccc1 (centres undefined) | -9% | -68* | ? | -7% | ?
CCOC(=O)c1noc2nc(C)n(Cc3cccc(C#N)c3)c(=O)c12 | nt | -12 | -12% | -16% | -9%
N#Cc1nccnc1S(=O)(=O)c1cccs1 | -20% | -97* | -13% | ? | -10%
Nc1c(-c2nc(-c3cccs3)no2)nnn1-c1ccc(Cl)cc1 | nt | 26 | -15%[7.34 µM] | 29% | -17%[7.34 µM]
N=c1n(CCN2CCOCC2)c2ccccc2n1CC(=O)c1ccc(Cl)c(Cl)c1 | ? | 80 | nt | -18% | nt
Cc1nnn(-c2nonc2N)c1C(=O)N/N=C/c1cccc2ccccc12 | ? | -65* | -6% | -4% | i
CCOc1ccc(N2C(=O)NC(=O)/C(=C\c3ccccc3[N+](=O)[O-])C2=O)cc1 | 7% | 8 | nt | -24% | nt
CC(=O)N1CCN(c2ccc(Nc3nc(C)nc4c3oc3ccccc34)cc2)CC1 | ? | -20 | -5% | 25µM* | -15%
C=C1C(=O)OC2CC3(C)OC3CCC(C)=CC(OC(C)=O)C12 (centres undefined) | ? | 0 | ? | 35µM* | -19%
Cc1ccc(Nc2ccc(S(=O)(=O)N3CCOCC3)cc2[N+](=O)[O-])c(C)c1 | ? | -65* | -17% | -28% | -7%
N#CC1=C(SCC(=O)c2ccc(Cl)cc2)NC2=C(C(=O)CCC2)C1c1ccco1 (centres undefined) | ? | -40 | ? | ? | ?
CNC(=O)CSc1ncnc2c1cnn2-c1ccccc1 | 1% | -24 | -2% | 18% | -3%
CCOC(=O)c1c(NC(=O)CN2C(=O)NC(C)(c3ccc(Cl)cc3)C2=O)sc(C(=O)NC)c1C (centres undefined) | 14µM* | 1 | ? | 0% | -2%
CC(C)c1cccc(-c2ccc3c(c2)S(=O)(=O)c2cccc(C(=O)NCc4ccccc4)c2C3=O)c1 | 7% | -4 | ? | -11% | -15%
O=C(NCCc1ccccc1)c1ccc(Cl)c(S(=O)(=O)N2CCCC2)c1 | 10µM* | nt | nt | -7% | nt
COc1ccc(-n2nnnc2-c2cn(C)nc2C(F)(F)F)cc1 | -5% | -30 | -13% | -14% | -13%
CC(=O)Nc1ccc(NC(=O)CNC(=O)c2cccc(C)c2)cc1 | 19% | -10 | -1% | -8% | -3%
CCCCn1nnnc1C1(C)CCC(=O)N1Cc1cccnc1 (centres undefined) | nt | -24 | 4% | -16% | -6%
O=C(CCCn1c(=O)[nH]c2ccsc2c1=O)N1CCN(c2ccc(Cl)cc2)CC1 | nt | ? | -15% | 28µM* | -18%
N=c1n(CCO)c2ccccc2n1Cc1ccccc1Cl | 22µM* | -10 | -24% | -5% | -12%
OC[C@@H]1CN(Cc2ccc(-c3ccccc3)cc2)C[C@H](n2cnc3c(NC4CCC4)ncnc32)O1 | nt | -88* | -23% | 18µM* | -21%
COc1ccc2sc(N(Cc3cccnc3)C(=O)c3ccc4c(c3)OCCO4)nc2c1 | nt | -90* | -20%[7.34 µM] | ? | -19%[7.34 µM]
